Data as given in PubChem BioAssay AID460 (PCMD, 2006).
Among all 58,000 compounds or so, about 100 (0.17%) were called active. This excerpt belongs to a sample that is enriched for actives. Unmarked numbers belong to inactive results. No stated cut-off is given here; in the data, active means inhibition above about 45%; inactive means the rest. Where a SMILES comes first, the peptide text is derived from it. The star is where a group is joined. Bz = O=C(c1ccccc1)*

Each compound was assayed against Procathepsin L (Homo sapiens) (UniProt P07711) (assay: blockers of CTSL protease activity – biochemical (AID 460;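 further: 0% = enzyme with no compound and 100% = no enzyme blank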)). Details: purified cathepsin L, fluorogenic substrate, fluorescence; stronger effect = higher value;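 tested at 10 µM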.
Chain of Procathepsin L (Homo sapiens) (P07711 114-288 limits assumed): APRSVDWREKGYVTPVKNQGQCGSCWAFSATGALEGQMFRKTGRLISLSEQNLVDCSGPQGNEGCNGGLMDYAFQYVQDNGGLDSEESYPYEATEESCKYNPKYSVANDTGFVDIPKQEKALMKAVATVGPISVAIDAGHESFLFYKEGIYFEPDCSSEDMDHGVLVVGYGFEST
Chain of Procathepsin L (Homo sapiens) (P07711 292-333 limits assumed): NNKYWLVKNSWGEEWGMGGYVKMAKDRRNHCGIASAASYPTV
`CCOc1cc(C)c(Cl)cc1S(=O)(=O)n1nnc2ccccc21` gave an inhibition of 3.04%. In the case of `CC1(C)CC(=O)C(C=NCc2cccnc2)=C(O)C1`, the inhibition is reported as 3%. Work on `OC(COc1cccc2ccccc12)CN1CCN(c2ccccn2)CC1` (stereo unspecified) yielded an inhibition of 7.74%. For `CCCn1c(=NC(C)=O)c(C(=O)OCC)cc2c(=O)n3ccccc3nc21`, the inhibition was -149%. In the case of `Cc1cccc(N2C(=O)SC(N(CC(=O)O)c3cccc(C)c3)C2=O)c1` (stereo unspecified), the inhibition is reported as 18.4%. In the case of `Cc1ccc(OCC(O)CN2CCN(CC(O)COc3ccc(C)cc3Cl)CC2)c(Cl)c1` (stereo unspecified), the inhibition is reported as 24.6%. `Cc1cc(Cl)c(S(=O)(=O)NCCC(=O)O)cc1OCC(N)=O` showed an inhibition of 4.48%. In the case of `Cc1cc(C)cc(NC(=O)N2CCC(NC(=O)c3ccc(F)cc3)CC2)c1`, the inhibition is reported as 15.2%. Work on `c1ccc2cc(OCCN3CCCC3)ccc2c1` yielded an inhibition of 17.4%. Compound `CC(=O)N1CC2(C)CN(C(C)=O)CC(C)(C1)C2=O` has an inhibition of -7.32%. `CCN(CC)S(=O)(=O)c1cccc(C(=O)Nc2ccccc2)c1` was tested, and the inhibition was -8.69%. With `C[C@H](NC(=O)OC(C)(C)C)c1nnc(SCC(N)=O)o1` the inhibition was 9.7%. In the case of `CCCCOc1ccc(-c2ncc(C(=O)OCC)c(N)n2)cc1`, the inhibition is reported as 4.53%. `O=C(O)C1CC=CCC1C(=O)NCCc1ccccc1` (stereo unspecified) gave an inhibition of -8.83%. `CC(C)c1ccc(NS(=O)(=O)c2cn(C)c(=O)n(C)c2=O)cc1` showed an inhibition of 12.5%. `CC(C)Cc1nc(N2CCOCC2)c(C#N)c2c1CCC2` was tested, and the inhibition was -1.22%. In the case of `CC(=O)Oc1cc2c(C(=O)NCCN3CCOCC3)c(C)oc2c2ccccc12`, the inhibition is reported as -9.79%. Work on `Cn1c(=O)c(C(=O)Nc2ncccn2)c(O)c2ccccc21` yielded an inhibition of -15.3%. With `O=C(c1ccc2c(c1)N(Cc1ccc(F)cc1)C(=O)CS2)N1CCOCC1` the inhibition was -0.56%. `O=C(CN1C(=O)CCC1=O)Nc1ccc(S(=O)(=O)N2CCOCC2)cc1` gave an inhibition of 5.22%. For `COC(=O)C(C)C1Sc2ccccc2NC1=O` (stereo unspecified), the inhibition was -1.59%. For `CCCC(=O)C1=C(N(C)c2ccccc2)CC(C)(C)C(C(=O)OC)C1=O` (stereo unspecified), the inhibition was -1.31%. Work on `Cc1ccc(-c2nnn(CC(=O)N(CCO)C(C(=O)NC(C)(C)C)c3ccncc3)n2)cc1` (stereo unspecified) yielded an inhibition of -1.4%. With `c1ccc2c(c1)OCC(CNc1ncnc3nc[nH]c13)O2` (stereo unspecified) the inhibition was 81.5% (active). For `CC(C)NS(=O)(=O)c1ccc(OCC(=O)Nc2ccc3c(c2)OCCO3)cc1`, the inhibition was 16.4%. `COC(=O)C1C(=O)CC(C)(O)C(C(=O)OC)C1c1ccc2c(c1)OCO2` (stereo unspecified) was tested, and the inhibition was 11.2%. With `CCC(C)n1[nH]c(=O)c2c(C)cc(C)nc21` (stereo unspecified) the inhibition was 12.4%. For `CCC(=O)Nc1ccc(C(=O)CSc2nnc(CNc3ccc(Cl)cc3)o2)cc1OC`, the inhibition was 9.8%. `CN1c2ccccc2-c2nc3ccccc3n2C1c1ccco1` (stereo unspecified) was tested, and the inhibition was -450%. For `COc1ccccc1N1CCN(C(=O)c2cc(-c3ccc(Cl)c(Cl)c3)on2)CC1`, the inhibition was 1.59%. For `COc1ccc(NC(=O)CN2CCN(S(=O)(=O)c3ccc(F)cc3)CC2)cc1Cl`, the inhibition was 20.1%. With `COCCn1c(=O)[nH]c2cc(C(=O)NCc3cccnc3)ccc2c1=O` the inhibition was 1.59%. `COc1ccc(N2CCN(CCNC(=O)CCN3C(=O)COc4ccccc43)CC2)cc1` was tested, and the inhibition was 104% (active). With `Cc1cccn2c(=O)c3cc(C#N)c(=O)n(CCCN4CCOCC4)c3nc12` the inhibition was -56.6%. Work on `N#CNC1=NCN(CCc2ccccc2)CN1` yielded an inhibition of 17.9%. `CCCN1CCN(CCCNC(=O)CN2C(=O)COc3ccccc32)CC1` was tested, and the inhibition was -8%. Work on `Cc1cc(OCCN2CCCC2)ccc1C(C)C` yielded an inhibition of 3.61%. For `COc1ccc(C(=O)NCCc2ccc(S(N)(=O)=O)cc2)cc1OC`, the inhibition was 15.1%. `COC(=O)C1=C(C)N(C)C(C)=C(C(=O)OC)C1c1cccc(Br)c1` was tested, and the inhibition was 10.9%. In the case of `Cc1nnc(NC(=O)CSc2nccn2-c2cccc(C)c2C)s1`, the inhibition is reported as 3.56%. In the case of `O=C(NC(Cc1ccccc1)C(=O)N1CCCC1C(=O)O)c1ccccc1` (stereo not drawn) (Bz-Phe-Pro-OH; configuration not given here), the inhibition is reported as 17.6%. `COc1ccc(OCCCON2C(=O)c3ccccc3C2=O)cc1` showed an inhibition of -4.83%. Work on `CC(NC(=O)Nc1ccccc1)c1ccccc1` (stereo unspecified) yielded an inhibition of 1.63%. Work on `CCCOC(=O)CC1C(=O)NCCN1Cc1ccc(F)cc1` (stereo unspecified) yielded an inhibition of -5.6%. `Fc1ccccc1OCCCCn1cncn1` gave an inhibition of -6.79%. `CCn1c2c(c3ccc(OC)cc31)CCCC2=O` showed an inhibition of -5.8%. In the case of `COc1ccc(-c2nnc(SC(C)C#N)o2)cc1` (stereo unspecified), the inhibition is reported as 9.86%. For `COc1ccc(-c2ccnc(SCC(=O)N3CCOCC3)n2)cc1`, the inhibition was 11.9%. `CCOc1ccccc1C1NC(=O)NC(C)=C1C(=O)OCc1ccco1` (stereo unspecified) gave an inhibition of 16.9%. `CCn1cc(C(=O)NCc2ccc(OC)cc2OC)c(=O)c2ccc(C)nc21` was tested, and the inhibition was -0.88%. `COc1ccccc1CNC(=O)C1CCN(S(C)(=O)=O)CC1` gave an inhibition of 2.28%. With `CC1CCN(Cc2nc3c(c(=O)n(C)c(=O)n3C)n2Cc2cccc3ccccc23)CC1` the inhibition was 0.14%. `N#Cc1c(N)n(CCOC(=O)c2ccc(Cl)cc2)c2nc3ccccc3nc12` showed an inhibition of -4.03%. `COc1ccc(S(=O)(=O)Nc2ccc3c(c2)OCO3)cc1Cl` showed an inhibition of 3.1%. Work on `Cn1c(=O)c2cn(-c3cccc4ccccc34)cc2n(C)c1=O` yielded an inhibition of 6.9%. In the case of `CN(C(=O)c1ccno1)c1nnc(-c2cccnc2)s1`, the inhibition is reported as -4.38%. For `CC(=O)N1C(=O)C2(Nc3ccccc3N2)c2ccccc21`, the inhibition was 1.65%. Compound `CCCOc1ccc(CN(CCO)CCO)cc1C(=O)OC` has an inhibition of 8.62%. `COc1ccc(CN2CN(C(C)C)CSC2=S)cc1` gave an inhibition of 17%. Work on `Cc1nc(-c2ccc(NC(=O)c3cccs3)cc2)cs1` yielded an inhibition of 6.73%. `CN1CCN(S(=O)(=O)c2ccc3[nH]cc(C(=O)O)c(=O)c3c2)CC1` showed an inhibition of -3.14%. With `Fc1c(F)c(C(F)(F)F)c(F)c(F)c1N1CCN(c2ccc3nnc(C(F)(F)F)n3n2)CC1` the inhibition was -17%. `C=CCNC(=O)c1ccc(C)c(Br)c1` showed an inhibition of 21.6%. In the case of `CCOc1cccc(-c2nn3c(-c4ccccn4)nnc3s2)c1`, the inhibition is reported as 20.7%. For `Cc1nnc(SCC(=O)N(C(C)C)C(C)C)nc1C`, the inhibition was 6.66%. Compound `c1ccc(-c2cn3cccnc3n2)cc1` has an inhibition of -283%. `CC(=O)Oc1ccc2c(C)c(CC(C)O)c(=O)oc2c1` (stereo unspecified) gave an inhibition of -70.3%. `Cc1ccc(C(=O)Nc2ccc3c(c2)OCO3)cc1S(=O)(=O)N1CCCCC1` gave an inhibition of 41.8%. `CCn1c(SCC(=O)Nc2nc3ccc(OC)cc3s2)nnc1-c1ccoc1C` was tested, and the inhibition was 19.9%. `Cn1c(=O)n(CCc2ccccc2)c(=O)c2c1nc1n2CCCN1c1ccccc1` was tested, and the inhibition was 0.95%. `Cc1nc2ccc(NC(=O)N3CCC(c4ccccc4)C3)cc2nc1C` (stereo unspecified) gave an inhibition of -130%. For `CCCC1CC(C)(C(=O)Cn2[nH]c(=O)ccc2=O)OC1=O` (stereo unspecified), the inhibition was 3.89%. `COc1ccc2[nH]c(=O)c(CN(CC3CCCO3)C(=O)Nc3ccccc3)cc2c1` (stereo unspecified) gave an inhibition of -6.3%. With `COCc1cc(C)nc(SCC(=O)Nc2cccc(C)c2)c1C#N` the inhibition was 10.9%. In the case of `NC(=O)c1ccsc1NC(=O)c1ccco1`, the inhibition is reported as 3.89%. In the case of `Cn1c(/C(C#N)=C2/CCCCCN2)nc2ccccc21`, the inhibition is reported as -2.23%. `COc1ccc(Br)cc1/C=N/n1c(C)nnc1C` gave an inhibition of 12.8%. Work on `CCOC(=O)c1ccc(COC(=O)c2cc(=O)[nH]c3ccccc23)o1` yielded an inhibition of 2.07%. Work on `CCc1nnc(NC(=O)CCC(=O)O)s1` yielded an inhibition of 3.51%. With `COc1cccc(N2C(=O)C3CCCN3C2c2ccc(F)cc2)c1` (stereo unspecified) the inhibition was -5.29%. `CC(=O)Nc1nc(C)c(Cc2ccccc2)c(=O)[nH]1` gave an inhibition of -7.6%. `CN(C(=O)C1CCOC1)c1nnc(-c2cccnc2)s1` (stereo unspecified) was tested, and the inhibition was 49.5% (active). `Cc1ccc(-n2nc3c(c2NC(=O)c2ccc4c(c2)OCO4)CSC3)c(C)c1` was tested, and the inhibition was -0.76%. `Cc1cc(NC(=O)CCC2COc3ccccc3O2)no1` (stereo unspecified) showed an inhibition of 0.43%. `C=CCn1c2ccccc2c2nnc(SC(CC)C(=O)Nc3nc(C)c(C(=O)OCC)s3)nc21` (stereo unspecified) showed an inhibition of -6.76%. `O=c1cccc(-c2ccc(Br)cc2)o1` gave an inhibition of 11.7%. `Cc1ccc(S(=O)(=O)C2(S(=O)(=O)c3ccc(C)cc3)CCCC2)cc1` was tested, and the inhibition was -3.77%. For `Cc1c(C)c2cc3c4c(oc3c(C)c2oc1=O)CCCC4`, the inhibition was 2.98%. In the case of `Cc1ccc(S(=O)(=O)n2nc(OC(=O)C(C)(C)C)cc2N)cc1`, the inhibition is reported as 9.62%. For `CCCCCCC(=O)N(O)C1CC(=O)N(c2ccccc2)C1=O` (stereo unspecified), the inhibition was -5.53%. In the case of `CC1=NC2(CCCc3c2no[n+]3[O-])N(O)C1(C)C` (stereo unspecified), the inhibition is reported as 1.32%. `Cc1ccc(C)c(N(CC(=O)NCc2ccco2)C(=O)CCC(=O)Nc2ccccn2)c1` gave an inhibition of -0.88%. With `Cc1cccc(OCc2nnc(SCc3nc4cc(C(F)(F)F)ccc4c(=O)[nH]3)o2)c1` the inhibition was -0.3%. Work on `CCOC(=O)C(CCOc1cccc(CC)c1)C(=O)OCC` yielded an inhibition of 20.3%. Compound `Nc1ccc(SCCN2C(=O)c3ccccc3C2=O)cc1` has an inhibition of 7.88%. Work on `COc1ccc(CCN=C2SCC(=O)N2C)cc1OC` yielded an inhibition of 11.7%.
